Measurements reported in PubChem BioAssay (NCATS).
Records with an inconclusive call do not appear. Where a call stands in place of a potency, no number is given. The source made the active and inactive calls. Unless noted, calls come from the whole dose curve; as a rule, active = well fitted curve in the direction sought with a large enough effect in the repeat runs; inconclusive = weak or mixed curves; inactive = no such curve, though single readings can be large; an effect the other way counts as inactive or inconclusive.

Legend:
[1] = Primary qHTS for small molecule stabilizers of the endoplasmic reticulum resident proteome: Secreted ER Calcium Modulated Protein (SERCaMP) assay (AID 1508630; active = well fitted curve in the direction sought with a large enough effect; an effect the other way counts as inactive or inconclusive)
Outline: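 The SH-SY5Y reporter protocol was run at 3 concentrations up to 38.3 uM (primary) or 11 concentrations (follow-up): 16 h compound, 100 nM thapsigargin for 4 h, then extracellular luciferase luminescence.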

[2] = A High-Content qHTS Against Drug Library for the Identification of Small Molecules that Inhibit DYT1 Early Onset Primary Dystonia-Associated Cell Pathology (AID 1645839; calls by dose curve; note: series mostly up to about 46 µM)
Outline: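 Induced EGFP-delE TorsinA cells are imaged after 48 h of compound treatment. Punctate fusion-protein distribution gives the %pathology value, while nuclei counts flag toxicity. Wild-type EGFP-hTOR1A cells define the normal pattern.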

[3] = biological target: Cytochrome P450 2D6 (Homo sapiens) (UniProt P10635); test: Cytochrome P450 family 2 subfamily D member 6 (CYP2D6) small molecule antagonists: luciferase biochemical (cell-free) qHTS assay (AID 1645840); note: nearly all actives have a fitted effect of over 55% in size; note: potency is the fitted concentration of half-maximal effect
Sequence of Cytochrome P450 2D6 (Homo sapiens) (P10635 whole entry, looked up): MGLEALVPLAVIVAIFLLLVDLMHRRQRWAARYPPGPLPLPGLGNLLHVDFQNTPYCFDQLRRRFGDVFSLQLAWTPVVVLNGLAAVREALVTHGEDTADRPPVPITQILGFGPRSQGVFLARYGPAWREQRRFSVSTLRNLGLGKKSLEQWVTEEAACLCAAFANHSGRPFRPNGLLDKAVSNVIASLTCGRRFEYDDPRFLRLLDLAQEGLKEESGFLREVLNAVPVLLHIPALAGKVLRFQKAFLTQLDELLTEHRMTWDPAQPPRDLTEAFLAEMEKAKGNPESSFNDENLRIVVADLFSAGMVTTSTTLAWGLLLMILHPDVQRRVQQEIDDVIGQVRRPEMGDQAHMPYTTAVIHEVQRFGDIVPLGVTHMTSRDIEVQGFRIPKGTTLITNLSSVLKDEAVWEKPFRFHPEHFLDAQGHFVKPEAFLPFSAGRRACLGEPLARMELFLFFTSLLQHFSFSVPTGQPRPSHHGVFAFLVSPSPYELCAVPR
Outline: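 P450-Glo CYP2D6 system: proluciferin substrate converted by enzyme to luciferin, read by luminescence proportional to activity. Enzyme-substrate mix with compound 10 min at room temperature, then NADPH regeneration 1 h before detection reagent.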

[4] = biological target: Cytochrome P450 2C9 (Homo sapiens) (UniProt P11712); test: Cytochrome P450 family 2 subfamily C member 9 (CYP2C9) small molecule antagonists: luciferase biochemical (cell-free) qHTS assay (AID 1645842); note: series mostly up to about 57 µM; nearly all actives have a fitted effect of over 55% in size
Sequence of Cytochrome P450 2C9 (Homo sapiens) (P11712 whole entry, looked up): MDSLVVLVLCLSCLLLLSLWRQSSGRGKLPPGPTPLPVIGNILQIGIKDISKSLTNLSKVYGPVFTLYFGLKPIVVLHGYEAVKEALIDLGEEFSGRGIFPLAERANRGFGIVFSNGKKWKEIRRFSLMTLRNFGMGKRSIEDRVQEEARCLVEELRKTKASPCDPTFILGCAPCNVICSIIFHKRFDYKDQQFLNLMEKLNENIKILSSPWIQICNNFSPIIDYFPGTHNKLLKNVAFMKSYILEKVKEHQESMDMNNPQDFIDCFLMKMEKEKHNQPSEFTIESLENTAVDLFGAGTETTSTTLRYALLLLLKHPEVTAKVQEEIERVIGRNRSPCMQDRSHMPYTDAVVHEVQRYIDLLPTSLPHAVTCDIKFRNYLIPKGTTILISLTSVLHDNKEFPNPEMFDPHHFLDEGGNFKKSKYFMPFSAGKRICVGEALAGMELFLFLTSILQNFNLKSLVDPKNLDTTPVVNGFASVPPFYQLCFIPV
Outline: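 P450-Glo CYP2C9 system: proluciferin substrate with enzyme in mix containing 0.4% BSA, 10 min at room temperature, then NADPH regeneration solution added and incubated 1 h at 37C. Detection reagent stopped reaction; luminescence read after 20 min as RLU.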

SMILES | Potency [1] | Potency [2] | Potency [3] | Potency [4]
OC1(c2ccccc2)CCNCC1 | inactive | inactive | 27.5 µM (active) | inactive
CCCc1c2oc(C(=O)O)cc(=O)c2cc2c(=O)cc(C(=O)O)n(CC)c12 | inactive | inactive | inactive | inactive
C[C@H]1NCc2cc(-c3ccc4c(=O)c(C(=O)O)cn(C5CC5)c4c3OC(F)F)ccc21 | inactive | inactive | inactive | inactive
COCCc1ccccn1 | inactive | inactive | inactive | inactive
Oc1ccccc1-c1nnco1 | inactive | inactive | inactive | inactive
CC[N+](CC)(CC)CCOC(=O)C(C1CCCC1)C1CCCC1 | inactive | inactive | 3.09 µM (active) | inactive
O=C1Nc2cc(Cl)ccc2Oc2ccccc21 | inactive | inactive | inactive | inactive
O=C(O)CCCC[P+](c1ccccc1)(c1ccccc1)c1ccccc1 | inactive | inactive | inactive | inactive
C[C@]12CCC(=O)C=C1CC[C@@H]1[C@@H]2[C@@H](O)C[C@@]2(C)[C@H]1CC[C@]2(O)C(=O)COC(=O)CCC(=O)O | inactive | inactive | inactive | inactive
OCCCc1ccccc1 | inactive | inactive | inactive | inactive
CCCCCC[C@@H](CCC)C(=O)O | inactive | inactive | inactive | inactive
Cc1ccc(Cl)c(OCC(O)CNC(C)(C)C)c1 (stereo unspecified) | inactive | inactive | 1.74 µM (active) | inactive
COC(=O)c1ccc(NC(C)=O)cc1OC | inactive | inactive | inactive | inactive
CCCCC(O)/C=C(C)/C=C/C=C/C(=O)N1CCCC1=O (stereo unspecified) | inactive | inactive | inactive | inactive
